# Among all 5,500 compounds or so, about 2,000 (36%) were called active. About 18% were inconclusive and are not listed. The list shows a part of the results. A number with no mark means an inactive call. Cut-off read from the data, not from the text of the source: active = normalized growth mostly below about 0.91 (no sharp cut-off); inconclusive = no clear call, values can overlap the other calls; inactive = mostly above about 0.92.
# Assay: chemical genetic growth profiling, strain panel (AID 1159580);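 note: tested at 20 µM; growth read once vehicle control cultures reached saturation at 30 °C; 1 = growth at the plate median or of vehicle wells; lower values mean less growth of the strain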
# Details: growth OD
# [1] = S. cerevisiae deletion strains, locus YHR030C, strain SLT2, active compounds read low
# [2] = S. cerevisiae deletion strains, locus YHR079C, strain IRE1, active compounds read low
# [3] = S. cerevisiae deletion strains, locus YJL095W, strain BCK1, active compounds read low
# [4] = S. cerevisiae deletion strains, locus YJR066W, strain TOR1, active compounds read low
# [5] = S. cerevisiae deletion strains, locus YLR113W, strain HOG1, active compounds read low
# [6] = S. cerevisiae deletion strains, locus YNL183C, strain NPR1, active compounds read low
# [7] = S. cerevisiae deletion strains, locus YOR231W, strain MKK1, active compounds read low
# [8] = S. cerevisiae deletion strains, locus YPL256C, strain CLN2, active compounds read low
compound,measurement,setting,value
CCOC(=O)c1ccc(O)cc1,normalized growth,"S. cerevisiae deletion strains, locus YAL021C, strain ccr4, active compounds read low",1.03
same,normalized growth,"S. cerevisiae deletion strains, locus YAL026C, strain drs2, active compounds read low",1.02
same,normalized growth,"S. cerevisiae deletion strains, locus YAL030W, strain snc1, active compounds read low",1.01
same,normalized growth,"S. cerevisiae deletion strains, locus YBL061C, strain skt5, active compounds read low",1.01
same,normalized growth,"S. cerevisiae deletion strains, locus YBR009C, strain hhf1, active compounds read low",0.999
same,normalized growth,"S. cerevisiae deletion strains, locus YBR023C, strain chs3, active compounds read low",1.01
same,normalized growth,"S. cerevisiae deletion strains, locus YBR171W, strain sec66, active compounds read low",1.01
same,normalized growth,"S. cerevisiae deletion strains, locus YBR231C, strain swc5, active compounds read low",1.02
same,normalized growth,"S. cerevisiae deletion strains, locus YBR279W, strain paf1, active compounds read low",1.02
same,normalized growth,"S. cerevisiae deletion strains, locus YCL011C, strain gbp2, active compounds read low",1
same,normalized growth,"S. cerevisiae deletion strains, locus YCL016C, strain dcc1, active compounds read low",1
same,normalized growth,"S. cerevisiae deletion strains, locus YCL061C, strain MRC1, active compounds read low",1.01
same,normalized growth,"S. cerevisiae deletion strains, locus YCL069W, strain vba3, active compounds read low",1.01
same,normalized growth,"S. cerevisiae deletion strains, locus YCR088W, strain abp1, active compounds read low",1.01
same,normalized growth,"S. cerevisiae deletion strains, locus YDL005C, strain med2, active compounds read low",1.02
same,normalized growth,"S. cerevisiae deletion strains, locus YDL040C, strain nat1, active compounds read low",1.01
same,normalized growth,"S. cerevisiae deletion strains, locus YDR001C, strain nth1, active compounds read low",1.01
same,normalized growth,"S. cerevisiae deletion strains, locus YDR069C, strain doa4, active compounds read low",1.02
same,normalized growth,"S. cerevisiae deletion strains, locus YDR137W, strain rgp1, active compounds read low",1.03
same,normalized growth,"S. cerevisiae deletion strains, locus YDR159W, strain sac3, active compounds read low",0.994
same,normalized growth,"S. cerevisiae deletion strains, locus YDR195W, strain ref2",1.06
same,normalized growth,"S. cerevisiae deletion strains, locus YDR297W, strain sur2, active compounds read low",1.02
same,normalized growth,"S. cerevisiae deletion strains, locus YDR334W, strain swr1, active compounds read low",1.02
same,normalized growth,"S. cerevisiae deletion strains, locus YDR335W, strain msn5, active compounds read low",1.01
same,normalized growth,"S. cerevisiae deletion strains, locus YDR392W, strain spt3, active compounds read low",0.941
same,normalized growth,"S. cerevisiae deletion strains, locus YEL003W, strain gim4, active compounds read low",1.02
same,normalized growth,"S. cerevisiae deletion strains, locus YEL037C, strain rad23, active compounds read low",1.02
same,normalized growth,"S. cerevisiae deletion strains, locus YEL061C, strain CIN8 (second series), active compounds read low",1.01
same,normalized growth,"S. cerevisiae deletion strains, locus YER015W, strain faa2, active compounds read low",1.02
same,normalized growth,"S. cerevisiae deletion strains, locus YER016W, strain bim1, active compounds read low",1
same,normalized growth,"S. cerevisiae deletion strains, locus YER111C, strain swi4, active compounds read low",1.01
same,normalized growth,"S. cerevisiae deletion strains, locus YER155C, strain BEM2 (second series), active compounds read low",0.975
same,normalized growth,"S. cerevisiae deletion strains, locus YFR010W, strain ubp6, active compounds read low",1.01
same,normalized growth,"S. cerevisiae deletion strains, locus YGL167C, strain pmr1, active compounds read low",1.01
same,normalized growth,"S. cerevisiae deletion strains, locus YGL173C, strain kem1, active compounds read low",1.02
same,normalized growth,"S. cerevisiae deletion strains, locus YGL227W, strain vid30, active compounds read low",1.01
same,normalized growth,"S. cerevisiae deletion strains, locus YGL240W, strain doc1, active compounds read low",0.985
same,normalized growth,"S. cerevisiae deletion strains, locus YGL253W, strain hxk2, active compounds read low",1.01
same,normalized growth,"S. cerevisiae deletion strains, locus YHR013C, strain ard1, active compounds read low",1.05
same,normalized growth,"S. cerevisiae deletion strains, locus YHR027C, strain rpn1, active compounds read low",1.01
same,normalized growth,[1],1.02
same,normalized growth,[2],1.01
same,normalized growth,"S. cerevisiae deletion strains, locus YHR142W, strain chs7, active compounds read low",1.01
same,normalized growth,"S. cerevisiae deletion strains, locus YJL092W, strain hpr5, active compounds read low",1.02
same,normalized growth,"S. cerevisiae deletion strains, locus YJL095W, strain BCK1 (second series), active compounds read low",1
same,normalized growth,[3],1.01
same,normalized growth,"S. cerevisiae deletion strains, locus YJL115W, strain asf1, active compounds read low",1.03
same,normalized growth,"S. cerevisiae deletion strains, locus YJL129C, strain trk1, active compounds read low",1.03
same,normalized growth,"S. cerevisiae deletion strains, locus YJL154C, strain vps35, active compounds read low",1.01
same,normalized growth,"S. cerevisiae deletion strains, locus YJL164C, strain tpk1, active compounds read low",0.995
same,normalized growth,"S. cerevisiae deletion strains, locus YJL166W, strain qcr8, active compounds read low",0.997
same,normalized growth,"S. cerevisiae deletion strains, locus YJL187C, strain SWE1, active compounds read low",1.02
same,normalized growth,[4],0.958
same,normalized growth,"S. cerevisiae deletion strains, locus YKL160W, strain elf1, active compounds read low",1
same,normalized growth,"S. cerevisiae deletion strains, locus YKR026C, strain gcn3, active compounds read low",0.995
same,normalized growth,"S. cerevisiae deletion strains, locus YKR091W, strain srl3, active compounds read low",1.01
same,normalized growth,"S. cerevisiae deletion strains, locus YLL001W, strain dnm1, active compounds read low",0.989
same,normalized growth,"S. cerevisiae deletion strains, locus YLL026W, active compounds read low",1.01
same,normalized growth,"S. cerevisiae deletion strains, locus YLL041C, strain sdh2, active compounds read low",1.01
same,normalized growth,"S. cerevisiae deletion strains, locus YLR027C, strain aat2, active compounds read low",1
same,normalized growth,[5],0.966
same,normalized growth,"S. cerevisiae deletion strains, locus YLR221C, strain rsa3, active compounds read low",0.999
same,normalized growth,"S. cerevisiae deletion strains, locus YLR258W, strain gsy2, active compounds read low",1.01
same,normalized growth,"S. cerevisiae deletion strains, locus YLR262C, strain YPT6 (second series), active compounds read low",1.03
same,normalized growth,"S. cerevisiae deletion strains, locus YLR320W, strain mms22, active compounds read low",0.992
same,normalized growth,"S. cerevisiae deletion strains, locus YLR342W, strain FKS1, active compounds read low",1.02
same,normalized growth,"S. cerevisiae deletion strains, locus YLR357W, strain rsc2, active compounds read low",1.03
same,normalized growth,"S. cerevisiae deletion strains, locus YLR370C, strain arc18, active compounds read low",1.01
same,normalized growth,"S. cerevisiae deletion strains, locus YLR384C, strain iki3, active compounds read low",1.02
same,normalized growth,"S. cerevisiae deletion strains, locus YML120C, strain ndi1, active compounds read low",0.998
same,normalized growth,"S. cerevisiae deletion strains, locus YMR058W, strain fet3, active compounds read low",1.02
same,normalized growth,"S. cerevisiae deletion strains, locus YMR125W, strain sto1, active compounds read low",1.03
same,normalized growth,"S. cerevisiae deletion strains, locus YMR129W, active compounds read low",1.02
same,normalized growth,"S. cerevisiae deletion strains, locus YMR205C, strain PFK2, active compounds read low",1.02
same,normalized growth,"S. cerevisiae deletion strains, locus YMR231W, strain pep5, active compounds read low",1.02
same,normalized growth,"S. cerevisiae deletion strains, locus YNL071W, strain lat1, active compounds read low",1.01
same,normalized growth,[6],0.962
same,normalized growth,"S. cerevisiae deletion strains, locus YNL209W, strain ssb2, active compounds read low",1.02
same,normalized growth,"S. cerevisiae deletion strains, locus YNL248C, strain rpa49, active compounds read low",1.02
same,normalized growth,"S. cerevisiae deletion strains, locus YNL322C, strain KRE1 (second series), active compounds read low",1.01
same,normalized growth,"S. cerevisiae deletion strains, locus YNR049C, strain mso1, active compounds read low",1.01
same,normalized growth,"S. cerevisiae deletion strains, locus YOR001W, strain rrp6, active compounds read low",1.01
same,normalized growth,"S. cerevisiae deletion strains, locus YOR070C, strain gyp1, active compounds read low",1.01
same,normalized growth,"S. cerevisiae deletion strains, locus YOR080W, strain dia2, active compounds read low",1.02
same,normalized growth,"S. cerevisiae deletion strains, locus YOR083W, strain WHI5, active compounds read low",1
same,normalized growth,"S. cerevisiae deletion strains, locus YOR106W, strain vam3, active compounds read low",1.02
same,normalized growth,[7],1
same,normalized growth,"S. cerevisiae deletion strains, locus YOR265W, strain rbl2, active compounds read low",1.01
same,normalized growth,"S. cerevisiae deletion strains, locus YOR270C, strain vph1, active compounds read low",0.988
same,normalized growth,"S. cerevisiae deletion strains, locus YOR290C, strain snf2, active compounds read low",0.975
same,normalized growth,"S. cerevisiae deletion strains, locus YPL051W, strain arl3, active compounds read low",0.998
same,normalized growth,"S. cerevisiae deletion strains, locus YPL078C, strain atp4, active compounds read low",1
same,normalized growth,"S. cerevisiae deletion strains, locus YPL106C, strain sse1, active compounds read low",1
same,normalized growth,"S. cerevisiae deletion strains, locus YPL240C, strain hsp82, active compounds read low",1.01
same,normalized growth,[8],1.01
CCCCOC(=O)c1ccc(O)cc1,normalized growth,[1],0.854 (active)
same,normalized growth,[2],0.879
same,normalized growth,[3],0.895
same,normalized growth,[4],0.934
same,normalized growth,[5],0.768 (active)
same,normalized growth,[6],0.892
same,normalized growth,[7],0.951
same,normalized growth,[8],0.799 (active)
Nc1cc2c(cc1Cl)C(=O)NC2=O,normalized growth,"S. cerevisiae deletion strains, locus YAL013W, strain DEP1, active compounds read low",0.995
same,normalized growth,"S. cerevisiae deletion strains, locus YBR229C, strain ROT2, active compounds read low",0.999
same,normalized growth,"S. cerevisiae deletion strains, locus YDL101C, strain DUN1, active compounds read low",1.02
same,normalized growth,"S. cerevisiae deletion strains, locus YDL134C, strain PPH21, active compounds read low",1.02
same,normalized growth,"S. cerevisiae deletion strains, locus YDR150W, strain NUM1, active compounds read low",0.929
same,normalized growth,"S. cerevisiae deletion strains, locus YEL061C, strain CIN8, active compounds read low",1.01
same,normalized growth,"S. cerevisiae deletion strains, locus YGR078C, strain PAC10, active compounds read low",1
same,normalized growth,[1],1.04
same,normalized growth,"S. cerevisiae deletion strains, locus YHR087W, strain rtc3, active compounds read low",0.988
same,normalized growth,"S. cerevisiae deletion strains, locus YJR043C, strain POL32, active compounds read low",1.01
same,normalized growth,"S. cerevisiae deletion strains, locus YJR075W, strain HOC1, active compounds read low",0.996
same,normalized growth,"S. cerevisiae deletion strains, locus YLR039C, strain RIC1, active compounds read low",0.994
same,normalized growth,"S. cerevisiae deletion strains, locus YLR058C, strain SHM2 (second series), active compounds read low",1
same,normalized growth,"S. cerevisiae deletion strains, locus YLR085C, strain ARP6, active compounds read low",0.98
same,normalized growth,"S. cerevisiae deletion strains, locus YLR262C, strain YPT6, active compounds read low",1
same,normalized growth,"S. cerevisiae deletion strains, locus YML094W, strain GIM5, active compounds read low",0.985
same,normalized growth,"S. cerevisiae deletion strains, locus YMR219W, strain ESC1, active compounds read low",1.01
same,normalized growth,"S. cerevisiae deletion strains, locus YMR263W, strain SAP30, active compounds read low",0.984
same,normalized growth,"S. cerevisiae deletion strains, locus YNL153C, strain GIM3, active compounds read low",1
same,normalized growth,"S. cerevisiae deletion strains, locus YNL298W, strain CLA4 (second series), active compounds read low",1.03
same,normalized growth,"S. cerevisiae deletion strains, locus YNL322C, strain KRE1, active compounds read low",0.999
same,normalized growth,"S. cerevisiae deletion strains, locus YNR030W, strain Alg12, active compounds read low",0.985
same,normalized growth,"S. cerevisiae deletion strains, locus YOL006C, strain TOP1, active compounds read low",1.02
same,normalized growth,"S. cerevisiae deletion strains, locus YPL055C, strain LGE1, active compounds read low",0.851
same,normalized growth,"S. cerevisiae deletion strains, locus YPL241C, strain CIN2, active compounds read low",0.985
same,normalized growth,"S. cerevisiae deletion strains, locus YPR135W, strain CTF4, active compounds read low",1.02
same,normalized growth,"S. cerevisiae strains, strain wild type, active compounds read low",1.02

# Reference: PubChem BioAssay AID1159580 (chemical genetic matrix, 2015)
